These results are taken from article PMC12820563, “FoxP3 forms a head-to-head dimer in vivo and stabilizes its multimerization on adjacent microsatellites”.

Whole data set: some 16,000 sequences, median “rpm ratio (pull-down/input)” near 0.94, cut for the highest 2% near 1.7. This is one part of a sample in which the highest values are shown more often than they occur.

The target in this assay is T1, MBP-FoxP1dN (Mus musculus, UniProt P58462 326-579).
T1 sequence: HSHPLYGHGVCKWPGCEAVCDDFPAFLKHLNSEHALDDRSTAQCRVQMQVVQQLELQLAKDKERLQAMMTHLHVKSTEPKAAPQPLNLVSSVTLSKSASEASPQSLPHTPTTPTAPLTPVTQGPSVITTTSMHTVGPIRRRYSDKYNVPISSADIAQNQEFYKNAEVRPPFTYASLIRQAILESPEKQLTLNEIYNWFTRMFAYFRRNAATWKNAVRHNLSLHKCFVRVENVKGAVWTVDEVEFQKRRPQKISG
Description: PD-seq (MBP pull-down with sequencing); 20 mM Tris-HCl pH 7.5, 100 mM NaCl, 1.5 mM MgCl2, 0.4 uM protein, 0.1 uM dsDNA library, 30 min, room temperature, amylose pull-down; high values mean tight binding. To be noted: protein: recombinant; tags: His6-MBP; chain copies: 2; dsDNA, one strand shown. The procedure, abridged: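 Binding is the reads-per-million enrichment of pull-down relative to input, pooled across replicates. For this, 0.4 µM His6-MBP-tagged mouse FoxP3 or FoxP1 fragment lacking the N-terminus, made in E. coli, was incubated with 0.1 µM Klenow-filled double-stranded degenerate DNA library for 30 min at room temperature in Tris pH 7.5 buffer with NaCl and MgCl2. Complexes bound to amylose resin were washed three times before proteinase K released the DNA for PCR barcoding and Illumina sequencing.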
With “GATGATTGTTCTCCCAGCTGATGAATTGTAATTATCGAGTAAACAAATTTTCCTAATCTTTCTGTTCAAGCGCCATCTAC”, the binding signal is 1.54 RPM ratio (pull-down/input).
Under “GATGATTGTTCTCCCAGCTGATGAATTTCCTGTTTCGAGTAAACAAATTTTCCTAATCTTTCTGTTCAAGCGCCATCTAC” stands 0.949 RPM ratio (pull-down/input); under “GATGATTGTTCTCCCAGCTGATGAATTTTATGTCTCGAGTAAACAAATTTTCCTAATCTTTCTGTTCAAGCGCCATCTAC”, 0.899 RPM ratio (pull-down/input); under “GATGATTGTTCTCCCAGCTGATGAATTGATTTGATCGAGTAAACAAATTTTCCTAATCTTTCTGTTCAAGCGCCATCTAC”, 1.07 RPM ratio (pull-down/input).
On to “GATGATTGTTCTCCCAGCTGATGAATTGAGATTTTCGAGTAAACAAATTTTCCTAATCTTTCTGTTCAAGCGCCATCTAC”, for which the binding signal is 0.923 RPM ratio (pull-down/input).
The same measure for “GATGATTGTTCTCCCAGCTGATGAATTCCGAGATTCGAGTAAACAAATTTTCCTAATCTTTCTGTTCAAGCGCCATCTAC”: 0.799 RPM ratio (pull-down/input); for “GATGATTGTTCTCCCAGCTGATGAATTTGTGTTATCGAGTAAACAAATTTTCCTAATCTTTCTGTTCAAGCGCCATCTAC”: 2.08 RPM ratio (pull-down/input).
“GATGATTGTTCTCCCAGCTGATGAATTCTAGTGGTCGAGTAAACAAATTTTCCTAATCTTTCTGTTCAAGCGCCATCTAC”: the binding signal is 0.86 RPM ratio (pull-down/input).
“GATGATTGTTCTCCCAGCTGATGAATTGACTAAGTCGAGTAAACAAATTTTCCTAATCTTTCTGTTCAAGCGCCATCTAC”: the binding signal is 1.03 RPM ratio (pull-down/input).
On to “GATGATTGTTCTCCCAGCTGATGAATTTGTTGTTTCGAGTAAACAAATTTTCCTAATCTTTCTGTTCAAGCGCCATCTAC”, for which the binding signal was 2.54 RPM ratio (pull-down/input).
In the case of “GATGATTGTTCTCCCAGCTGATGAATTACCATTGTCGAGTAAACAAATTTTCCTAATCTTTCTGTTCAAGCGCCATCTAC”, the binding signal is 1.04 RPM ratio (pull-down/input).
Under “GATGATTGTTCTCCCAGCTGATGAATTAATAACATCGAGTAAACAAATTTTCCTAATCTTTCTGTTCAAGCGCCATCTAC” stands 2.02 RPM ratio (pull-down/input); under “GATGATTGTTCTCCCAGCTGATGAATTACTATTGTCGAGTAAACAAATTTTCCTAATCTTTCTGTTCAAGCGCCATCTAC”, 2.38 RPM ratio (pull-down/input); under “GATGATTGTTCTCCCAGCTGATGAATTTATGTGATCGAGTAAACAAATTTTCCTAATCTTTCTGTTCAAGCGCCATCTAC”, 1.21 RPM ratio (pull-down/input).
The same measure for “GATGATTGTTCTCCCAGCTGATGAATTTTGCGCGTCGAGTAAACAAATTTTCCTAATCTTTCTGTTCAAGCGCCATCTAC”: 1.04 RPM ratio (pull-down/input); for “GATGATTGTTCTCCCAGCTGATGAATTTTCAATATCGAGTAAACAAATTTTCCTAATCTTTCTGTTCAAGCGCCATCTAC”: 1.06 RPM ratio (pull-down/input); for “GATGATTGTTCTCCCAGCTGATGAATTCCAACTTTCGAGTAAACAAATTTTCCTAATCTTTCTGTTCAAGCGCCATCTAC”: 0.884 RPM ratio (pull-down/input).
The same measure for “GATGATTGTTCTCCCAGCTGATGAATTCCTCCTGTCGAGTAAACAAATTTTCCTAATCTTTCTGTTCAAGCGCCATCTAC”: 0.729 RPM ratio (pull-down/input).
For the sequence “GATGATTGTTCTCCCAGCTGATGAATTTTTTTACTCGAGTAAACAAATTTTCCTAATCTTTCTGTTCAAGCGCCATCTAC”, the binding signal was 0.958 RPM ratio (pull-down/input).
As to “GATGATTGTTCTCCCAGCTGATGAATTCCCGATGTCGAGTAAACAAATTTTCCTAATCTTTCTGTTCAAGCGCCATCTAC”, the binding signal is 0.877 RPM ratio (pull-down/input).
Under “GATGATTGTTCTCCCAGCTGATGAATTTCTTGCATCGAGTAAACAAATTTTCCTAATCTTTCTGTTCAAGCGCCATCTAC” stands 1.27 RPM ratio (pull-down/input); under “GATGATTGTTCTCCCAGCTGATGAATTTGTAACATCGAGTAAACAAATTTTCCTAATCTTTCTGTTCAAGCGCCATCTAC”, 1.45 RPM ratio (pull-down/input).
With “GATGATTGTTCTCCCAGCTGATGAATTGTTTTCCTCGAGTAAACAAATTTTCCTAATCTTTCTGTTCAAGCGCCATCTAC”, the binding signal is 2.36 RPM ratio (pull-down/input).
The same measure for “GATGATTGTTCTCCCAGCTGATGAATTCTATTAGTCGAGTAAACAAATTTTCCTAATCTTTCTGTTCAAGCGCCATCTAC”: 1.14 RPM ratio (pull-down/input); for “GATGATTGTTCTCCCAGCTGATGAATTAATGTCCTCGAGTAAACAAATTTTCCTAATCTTTCTGTTCAAGCGCCATCTAC”: 0.913 RPM ratio (pull-down/input); for “GATGATTGTTCTCCCAGCTGATGAATTAGAAACTTCGAGTAAACAAATTTTCCTAATCTTTCTGTTCAAGCGCCATCTAC”: 0.892 RPM ratio (pull-down/input).
The same measure for “GATGATTGTTCTCCCAGCTGATGAATTCTTCATCTCGAGTAAACAAATTTTCCTAATCTTTCTGTTCAAGCGCCATCTAC”: 0.813 RPM ratio (pull-down/input); for “GATGATTGTTCTCCCAGCTGATGAATTAAACTAATCGAGTAAACAAATTTTCCTAATCTTTCTGTTCAAGCGCCATCTAC”: 1.09 RPM ratio (pull-down/input).
The same measure for “GATGATTGTTCTCCCAGCTGATGAATTAAGTTGATCGAGTAAACAAATTTTCCTAATCTTTCTGTTCAAGCGCCATCTAC”: 1.17 RPM ratio (pull-down/input); for “GATGATTGTTCTCCCAGCTGATGAATTTAGGACGTCGAGTAAACAAATTTTCCTAATCTTTCTGTTCAAGCGCCATCTAC”: 0.956 RPM ratio (pull-down/input); for “GATGATTGTTCTCCCAGCTGATGAATTTATATTTTCGAGTAAACAAATTTTCCTAATCTTTCTGTTCAAGCGCCATCTAC”: 2.37 RPM ratio (pull-down/input).
“GATGATTGTTCTCCCAGCTGATGAATTTCTCTATTCGAGTAAACAAATTTTCCTAATCTTTCTGTTCAAGCGCCATCTAC”: the binding signal is 0.936 RPM ratio (pull-down/input).
Under “GATGATTGTTCTCCCAGCTGATGAATTATGTATCTCGAGTAAACAAATTTTCCTAATCTTTCTGTTCAAGCGCCATCTAC” stands 1.45 RPM ratio (pull-down/input); under “GATGATTGTTCTCCCAGCTGATGAATTATTGATATCGAGTAAACAAATTTTCCTAATCTTTCTGTTCAAGCGCCATCTAC”, 1.53 RPM ratio (pull-down/input).
